Where “and” joins values, the source holds several entries; their conditions need not be identical. Equal values may be shown once. Values without a mark were called inactive. Inconclusive results are not listed. Calls of active or inactive are those of the source. Unless noted, the call rests on the fitted dose curve; in most records, active means well fitted curve in either direction with a large enough effect (not every such curve was filed as active); inconclusive means small, poorly fitted or top-dose-only effect, or another doubt; inactive means flat fitted curve, though single readings scatter. Residues, ends and D or L forms follow the SMILES beside them.
How the values were obtained:
[1] = molecular target: Lysosomal acid glucosylceramidase (Homo sapiens) (UniProt P04062); assay: Glucocerebrosidase-p2 (AID 348; in the data active means potency below about 10 µM; further: potency means the concentration at half of the fitted maximal effect); conditions: purified GBA, blue fluorogenic substrate, 40 min
Chain of Lysosomal acid glucosylceramidase (Homo sapiens) (P04062 whole entry, looked up): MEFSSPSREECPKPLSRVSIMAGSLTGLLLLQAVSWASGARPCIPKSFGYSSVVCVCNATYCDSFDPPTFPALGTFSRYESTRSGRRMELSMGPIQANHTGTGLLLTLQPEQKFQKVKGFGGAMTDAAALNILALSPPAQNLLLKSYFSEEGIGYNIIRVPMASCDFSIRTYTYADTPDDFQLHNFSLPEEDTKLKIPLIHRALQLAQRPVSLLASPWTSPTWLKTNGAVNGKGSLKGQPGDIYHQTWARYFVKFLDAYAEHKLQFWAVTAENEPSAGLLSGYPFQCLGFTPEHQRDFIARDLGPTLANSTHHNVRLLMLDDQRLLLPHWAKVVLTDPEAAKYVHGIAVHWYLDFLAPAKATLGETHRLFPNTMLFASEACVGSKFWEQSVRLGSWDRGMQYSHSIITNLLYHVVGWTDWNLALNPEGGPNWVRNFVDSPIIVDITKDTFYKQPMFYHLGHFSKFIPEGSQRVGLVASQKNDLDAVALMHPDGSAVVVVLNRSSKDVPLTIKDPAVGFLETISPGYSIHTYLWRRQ
How it was run: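 Compounds titrated from 0.6 nM upwards against 0.2 nM enzyme in pH 5.9 citric acid/KH2PO4, taurocholate, tween-20; blue fluorogenic substrate 80 uM, 40 min room temperature, stopped and read Ex 365/Em 440 for AC50.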

[2] = AP1 Signaling Pathway (AID 357); conditions: ME-180 AP-1-bla reporter, EGF-induced, beta-lactamase ratio, 5 h; at 7.69 µM (top of the series) unless noted;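 further: ME-180 reporter cells stimulated with EGF at its EC50 level; on the % scale 0 is the no-effect control and ±100 the full control effect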
How it was run: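 A ratiometric CCF4 readout (405 nm excitation; 460 and 530 nm emission) quantified AP-1-driven beta-lactamase in ME-180 cells after 5 h with compound and EC50 EGF; AC50 values were derived for activators and inhibitors.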

[3] = molecular target: Cytochrome P450 1A2 (Homo sapiens) (UniProt P05177); assay: p450-cyp1a2 (AID 410; calls by dose curve; further: potency means the concentration at half of the fitted maximal effect;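 on activity change, negative = inhibition: -100% = full effect of reference inhibitor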); conditions: recombinant CYP1A2, luciferin-ME demethylation, luminescence; series mostly up to 11.4 µM
Chain of Cytochrome P450 1A2 (Homo sapiens) (P05177 whole entry, looked up): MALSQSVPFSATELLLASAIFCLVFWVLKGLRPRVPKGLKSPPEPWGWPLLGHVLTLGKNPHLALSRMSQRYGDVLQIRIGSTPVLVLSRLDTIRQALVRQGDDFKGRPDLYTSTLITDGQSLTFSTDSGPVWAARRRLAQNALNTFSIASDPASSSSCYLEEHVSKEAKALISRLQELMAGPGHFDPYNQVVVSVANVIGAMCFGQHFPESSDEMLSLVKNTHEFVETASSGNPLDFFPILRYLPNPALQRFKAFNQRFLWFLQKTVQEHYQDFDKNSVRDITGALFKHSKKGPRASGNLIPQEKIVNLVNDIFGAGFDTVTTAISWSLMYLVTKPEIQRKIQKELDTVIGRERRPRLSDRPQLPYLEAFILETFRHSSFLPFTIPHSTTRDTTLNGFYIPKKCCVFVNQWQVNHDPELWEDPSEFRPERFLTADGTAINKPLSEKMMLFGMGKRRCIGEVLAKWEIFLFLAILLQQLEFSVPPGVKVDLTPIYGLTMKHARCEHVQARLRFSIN
How it was run: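 Human CYP1A2 (20nM) demethylated Luciferin-ME at its Km (100uM) in 100mM KPO4. After 10 min compound preincubation, NADPH regeneration ran the reaction 60 min at room temperature. Luciferin was read by luminescence, normalized to 57 uM furafylline.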

[4] = NFAT Signaling Pathway (AID 444); conditions: Jurkat NFAT-bla M1, carbachol, beta-lactamase ratio, 5 h; at 7.69 µM (top of the series) unless noted;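 further: carbachol stimulus at about its EC50 of 1 µM final; on the % scale 0 is the no-effect control and ±100 the full control effect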
How it was run: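 Jurkat cells carrying an NFAT-driven β-lactamase reporter and co-transfected muscarinic M1 receptor were treated with compound plus carbachol (1 uM final, an EC50 level) for 5 h at 37 °C. CCF4 loading followed for 1 h at RT; 460/530 nm ratio gave %activity.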

[5] = Stat Signaling Pathway (AID 446); conditions: ME-180 SIE beta-lactamase reporter, IL-6 stimulated, 5 h; at 7.69 µM (top of the series) unless noted;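 further: ME-180 cervical cancer cells given 40 pM IL-6 alongside compound; SIE-controlled beta-lactamase reporter measured as 460/530 nm FRET emission ratio; on the % scale 0 is the no-effect control and ±100 the full control effect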
How it was run: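 Screening format detects activators and inhibitors alike: ME-180 SIE-bla cells stimulated at 40 pM IL-6 for 5 hrs with compound, then dual-emission beta-lactamase read at 405 nm excitation.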

[6] = molecular target: Glucocorticoid receptor (Homo sapiens) (UniProt P04150); assay: GR-GFP Redistribution (AID 450;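 active means compounds whose dose series gives a full or clear partial fitted curve of increased nuclear translocation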; further: potency means the concentration at half of the fitted maximal effect); conditions: U2OS GR-GFP nuclear translocation, laser cytometry, 2 h
Chain of Glucocorticoid receptor (Homo sapiens) (P04150 whole entry, looked up, the tested form may be a part): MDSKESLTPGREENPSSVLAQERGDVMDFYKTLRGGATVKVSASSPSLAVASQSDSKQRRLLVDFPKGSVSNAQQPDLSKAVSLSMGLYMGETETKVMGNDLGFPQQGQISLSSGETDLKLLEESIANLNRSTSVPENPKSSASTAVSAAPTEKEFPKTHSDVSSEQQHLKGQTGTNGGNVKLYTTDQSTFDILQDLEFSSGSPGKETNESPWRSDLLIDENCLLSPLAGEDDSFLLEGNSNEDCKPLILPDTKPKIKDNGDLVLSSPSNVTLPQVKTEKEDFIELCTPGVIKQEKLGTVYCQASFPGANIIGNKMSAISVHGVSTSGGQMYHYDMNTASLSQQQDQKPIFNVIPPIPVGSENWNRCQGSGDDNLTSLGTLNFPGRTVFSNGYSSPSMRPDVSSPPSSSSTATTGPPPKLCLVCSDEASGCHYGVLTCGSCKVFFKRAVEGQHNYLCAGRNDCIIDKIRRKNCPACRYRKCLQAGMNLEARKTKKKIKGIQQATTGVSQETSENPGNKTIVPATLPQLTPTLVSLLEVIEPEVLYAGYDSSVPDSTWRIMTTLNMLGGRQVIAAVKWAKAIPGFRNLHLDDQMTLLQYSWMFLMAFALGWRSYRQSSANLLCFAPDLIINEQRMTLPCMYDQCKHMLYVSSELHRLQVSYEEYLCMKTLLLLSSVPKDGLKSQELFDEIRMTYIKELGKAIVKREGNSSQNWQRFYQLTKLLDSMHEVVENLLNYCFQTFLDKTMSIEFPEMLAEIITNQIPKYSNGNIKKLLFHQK

[7] = molecular target: Glucocorticoid receptor (Homo sapiens) (UniProt P04150); assay: GR-EFC Redistribution (AID 451; calls by dose curve; further: potency means the concentration at half of the fitted maximal effect); conditions: CHO-K1 GR-EFC translocation, beta-gal luminescence, 2 h
How it was run: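 CHO-K1 cells stably expressing nuclear-localized β-gal enzyme acceptor and GR fused C-terminally to the enzyme donor fragment; ligand-driven nuclear translocation restores β-gal by complementation. Compounds titrated up to 46 uM final, 2 h at 37 °C; luminescence read.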

[8] = molecular target: Mitogen-activated protein kinase 10 (Mus musculus) (UniProt Q61831); assay: JNK3 AlphaScreen Assay (AID 530); conditions: JNK3 lysate, c-Jun phosphorylation; series mostly up to 11.4 µM;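 further: kinase came from lysate of stimulated human HepG2 cells; signal reports phosphorylation of biotinylated GST-cJun 1-79 at Ser73 with 10 µM ATP; on the % scale 0 is the no-effect control and ±100 the full control effect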
How it was run: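 JNK3 came from HepG2 lysates pre-activated with IL-1beta and TNF-alpha and phosphorylated biotinylated GST-cJun (1-79) at 10 uM ATP, pH 7.6, room temperature. Compounds were titrated. AlphaScreen signal used anti-phospho-cJun (Ser73) antibody.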

[9] = molecular target: 3',5'-cyclic-AMP phosphodiesterase 4B (Homo sapiens) (UniProt Q07343); assay: qHTS Assay for Inhibitors of PDE-IV (AID 607; active means well fitted activation curve with a large enough effect in the main read-out, with a control signal flat, not every such curve was filed as active; further: % of control where 0% means no effect); conditions: HEK293 ACTOne CNG channel cells, membrane potential fluorescence; series mostly up to 22.9 µM
Chain of 3',5'-cyclic-AMP phosphodiesterase 4B (Homo sapiens) (Q07343 whole entry, looked up): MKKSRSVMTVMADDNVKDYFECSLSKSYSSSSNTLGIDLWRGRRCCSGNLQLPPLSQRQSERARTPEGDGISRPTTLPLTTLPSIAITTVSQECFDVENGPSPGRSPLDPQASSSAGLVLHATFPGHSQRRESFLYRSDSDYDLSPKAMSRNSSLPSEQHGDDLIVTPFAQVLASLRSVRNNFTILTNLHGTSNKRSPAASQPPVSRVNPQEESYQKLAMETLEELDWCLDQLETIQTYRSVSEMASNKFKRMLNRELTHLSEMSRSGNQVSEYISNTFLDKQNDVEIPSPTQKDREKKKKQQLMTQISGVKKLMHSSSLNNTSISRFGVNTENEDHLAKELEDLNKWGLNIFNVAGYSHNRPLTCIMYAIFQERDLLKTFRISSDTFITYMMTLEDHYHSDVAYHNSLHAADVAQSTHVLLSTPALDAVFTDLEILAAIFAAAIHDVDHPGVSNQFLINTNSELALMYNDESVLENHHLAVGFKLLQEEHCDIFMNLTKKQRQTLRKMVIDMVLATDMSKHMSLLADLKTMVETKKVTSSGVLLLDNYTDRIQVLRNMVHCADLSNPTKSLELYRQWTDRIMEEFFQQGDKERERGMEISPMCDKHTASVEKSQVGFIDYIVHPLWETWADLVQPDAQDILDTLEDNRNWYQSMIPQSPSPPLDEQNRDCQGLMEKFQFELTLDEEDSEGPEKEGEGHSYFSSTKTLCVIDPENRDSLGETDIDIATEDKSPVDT
How it was run: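 The readout is membrane depolarisation from a cAMP-sensing CNG channel, detected with a potential dye at ex 535/em 590. Cells were HEK293-derived (endogenous PDE-IV) at 1000 cells/well, titrated up to 22.9 uM final.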

| Structure (SMILES) | Potency [1] [µM] | activity change, negative = inhibition [2] | Potency [3] | activity change, negative = inhibition [4] | activity, negative = inhibition [5] | Potency [6] [µM] | Potency [7] [µM] | Potency [8] | Potency [9] | activity change, negative = inhibition [3] |
| --- | --- | --- | --- | --- | --- | --- | --- | --- | --- | --- |
| O=[N+]([O-])c1ccc2ncccc2c1CCc1c([N+](=O)[O-])ccc2ncccc12 | > 11.4 | 1.48% | 3.16 µM (active) | 17.8% | 5.88% | > 46 | > 9.22 | inactive | inactive |  |
| O=C1Nc2ccccc2C1=Nc1cccc2ncccc12 | > 11.4 | 5.64% | 3.98 µM (active) | -3.54% | 2.41% | > 46 | > 9.22 | inactive | inactive |  |
| CC(C)NCC[C@@H](O)c1cc2ccccc2o1 | > 11.4 | -15% |  | -2.7% | 9.58% | > 46 | > 9.22 | inactive | inactive | -2.1% [at 2.29 µM] |
| C[C@]12CCC3c4ccc(OCC(=O)O)cc4CCC3C1CCC2=O (some centres undefined) | > 11.4 | 6.42% |  | -1.29% | 9.48% | > 46 | > 9.22 | inactive | inactive | 0.7% [at 2.29 µM] |
| CC1=NN(c2ccccc2)C(=O)[C@@H]1N=Nc1ccc(S(N)(=O)=O)cc1 | > 11.4 | 6.08% | 1.26 µM (active) | 9.48% | -4.22% | > 46 | > 9.22 | inactive | inactive |  |
| OCCCNc1ncnc2[nH]ncc12 | > 11.4 | 7.33% | 6.31 µM (active) | 0.588% | -7.35% | > 46 | > 9.22 | inactive | inactive |  |
| O=C(O)[C@@H]1[C@@H]2C[C@H]([C@@H](Br)[C@H]2N2C(=O)CCC2=O)[C@@H]1C(=O)O | > 11.4 | -1.32% |  | 10.6% | 11.9% | > 46 | > 9.22 | inactive | inactive | -15.8% [at 2.29 µM] |
| Nc1ccc(C(=O)C[C@H](N)C(=O)O)cc1O | > 11.4 | 8.27% | inactive | -4.19% | 6.37% | > 46 | > 9.22 | inactive | inactive |  |
| c1ccc2cc(-c3cc(-c4cc(-c5ccc6ccccc6c5)on4)no3)ccc2c1 | > 11.4 | 2.52% | 1.58 µM (active) | 1.2% | 1.33% | > 46 | > 9.22 | inactive | inactive |  |
| CCOC(=O)c1cnc(N(C)C)nc1SC(=N)N | > 11.4 | -8.3% |  | 11.3% | -0.214% | > 46 | > 9.22 | inactive | inactive | -22.6% [at 2.29 µM] |
| O=C(NCc1cccnc1)[C@@H]1[C@@H](C(=O)O)[C@H]2CC[C@@H]1O2 | > 11.4 | 1.51% | inactive | 4.54% | 11.6% | > 46 | > 9.22 | inactive | inactive |  |
| NC1=C2NC=N[C@@H]2N(C/C=C\c2ccccc2)C=N1 | > 11.4 | 1.36% |  | 4.81% | 13.2% | > 46 | > 9.22 | inactive | inactive | -12.4% [at 2.29 µM] |
| O=C(O)c1cccc(C(=O)O)c1S(=O)Cc1ccccc1 (centres undefined) | > 11.4 | 5.26% | inactive | 7.39% | 6.2% | > 46 | > 9.22 | inactive | inactive |  |
| Nc1nc(-c2cccnc2)cc(-c2cc(-c3cccnc3)nc(N)n2)n1 | > 11.4 | 16.4% |  | 12.8% | 1.62% | > 46 | > 9.22 | inactive | inactive | -15.9% [at 2.29 µM] |
| N[C@H](CO)C(=O)NCC(=O)O (HELM PEPTIDE1{[dS].G}$$$$V2.0) | > 11.4 | -4.49% |  | 13.2% | 13.6% | > 46 | > 9.22 | inactive | inactive | 3.6% [at 2.29 µM] |
| Cn1ccnc1C[C@@](C)(O)c1ccccc1 | > 11.4 | 7.99% | inactive | 2.18% | 8.21% | > 46 | > 9.22 | inactive | inactive |  |

| Structure (SMILES) | Potency [1] [µM] | activity change, negative = inhibition [2] | Potency [3] | activity change, negative = inhibition [4] | activity, negative = inhibition [5] | Potency [6] [µM] | Potency [7] [µM] | Potency [8] | Potency [9] | activity change, negative = inhibition [3] |
| --- | --- | --- | --- | --- | --- | --- | --- | --- | --- | --- |
| O=C(O)/C(=C\c1ccc(O)cc1)c1cccc2ccccc12 | > 11.4 | 1.02% | inactive | 2.46% | -8.2% | > 46 | > 9.22 | inactive | inactive |  |
| O=C(O)C1=C/C(=C(/c2ccccc2)c2cc(C(=O)O)c(O)c3ccccc23)c2ccccc2C1=O | > 11.4 | 1.91% and 8.74% | inactive | 12% and -21.2% | 2.38% and 8.71% | > 46 | > 9.22 | inactive | inactive |  |
| O=C(O)[C@@H](c1ccccc1)[C@@H](C(=O)O)c1ccccc1 | > 11.4 | 3.89% |  | 6.48% | -0.514% | > 46 | > 9.22 | inactive | inactive | -12% [at 2.29 µM] |
| NS(=O)(=O)c1ccc(NCc2nc3ccccc3[nH]2)cc1 | > 11.4 | 2.25% |  | 8.2% | 9.55% | > 46 | > 9.22 | inactive | inactive | -18.8% [at 2.29 µM] |
| Cn1c(=O)c2[nH]c(CCC(=O)O)nc2n(C)c1=O | > 11.4 | 0.0396% | inactive | 10.1% | -0.184% | > 46 | > 9.22 | inactive | inactive |  |
| CN(CC(=O)O)Cc1oc(CO)cc(=O)c1O | > 11.4 | 6.02% | inactive | 10% | 5.1% | > 46 | > 9.22 | inactive | inactive |  |
| O=C1CC[C@H](NC(=O)c2ccccc2)C(=O)N1 | > 11.4 | 5.12% | inactive | 4.46% | 2.96% | > 46 | > 9.22 | inactive | inactive |  |
| Nc1ncnc2c1ncn2[C@H]1O[C@@H](CO)[C@@H](O)[C@H]1N | > 11.4 | -9.35% | inactive | -3.9% | 5.68% | > 46 | > 9.22 | inactive | inactive |  |
| CC(C)(CO[C@H]1C[C@H]2CC[C@@]1(C)C2(C)C)[N+](=O)[O-] | > 11.4 | -1.64% | inactive | 7.34% | -3.85% | > 46 | > 9.22 | inactive | inactive |  |
| O=C(O)[C@@H]1CS[C@@]2(CCCN(Cc3ccccc3)C2)N1 | > 11.4 | 8.03% |  | 18.2% | 2.47% | > 46 | > 9.22 | inactive | inactive | -12% [at 2.29 µM] |
| O=[N+]([O-])c1nccn1C[C@H](O)CN1CCCCC1 | > 11.4 | 21.1% | inactive | 0.912% | 6.06% | > 46 | > 9.22 | inactive | inactive |  |
| Cc1ccccc1S(=O)(=O)O[C@@H]1NS(=O)(=O)c2ccccc21 | > 11.4 | 6.97% |  | 10.8% | 0.825% | > 46 | > 9.22 | inactive | inactive | 13.5% [at 2.29 µM] |
| O=C(O)c1ccccc1-c1ccccc1C(=O)Nc1ccc2c(c1)Cc1ccccc1-2 | > 11.4 | 6.9% |  | -20.4% | -24.1% | > 46 | > 9.22 | inactive | inactive | -7.1% [at 2.29 µM] |
| CCC(=O)Nc1ncnc2ncn(C(=O)CC)c12 | > 11.4 | 8.41% | inactive | 1.71% | 1.38% | > 46 | > 9.22 | inactive | inactive |  |
| C(=Nc1cnc2ccccc2c1)c1ccc2ccccc2n1 | > 11.4 | -2.4% | 3.98 µM (active) | 3.2% | -6.04% | > 46 | > 9.22 | inactive | inactive |  |
